Only some compounds are listed: those with a hit (about 19% of all), similar ones and a draw of the others.
IL-1B inflam inh: inhibitors of inflammasome signaling (IL-1 beta secretion); THP-1 LPS/ATP IL-1B secretion, AlphaLISA, 16 h; stronger effect = lower value; activity change, % at 57.5 µM; actives 4.7% (n = 360,000); AID 743279; in the data active = activity change below about -50%; inconclusive = mostly about -30% to -49%
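Secreted IL-1B measured by AlphaLISA bead assay after 16 h compound exposure of THP-1 cells; compounds (final up to 57.5 uM) added 1 h before LPS (250 ng/mL) and ATP (1.25 mM) stimulation; lower signal means less secretion.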
HT1080-NT tox: kills 2HG-producing HT-1080-NT fibrosarcoma cells; HT-1080-NT fibrosarcoma viability, CellTiter-Glo ATP luminescence, 48 h; Potency, µM (top dose mostly 46.1 µM), inactives show at the top dose activity, negative = less viability, hits mostly cytotoxic; actives 1.6% (n = 360,000); AID 686970;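 also: NT is the 2HG producing partner of a matched IDH1 knockdown line; potency is read from the fitted curve at half-maximal effect; 0% = DMSO-treated cells and -100% = media-only wells without cells; nearly all actives have a fitted effect of over 55% in size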
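Read-out is CellTiter-Glo luminescence after 10 minutes at room temperature, following 48 hours' compound treatment of HT-1080-NT cells (750 cells/well, RPMI, 5% FBS, 37 degrees C).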
uPA generation: inhibitors of cell surface uPA generation. cell surface uPA generation assay, qHTS. Potency, µM (series often up to 38.3 µM), for inactives: at the highest dose activity change, negative = inhibition, hits mostly inhibitors. actives 0.31% (n = 330,000); active = well fitted inhibition curve with a large enough effect; inconclusive = small, poorly fitted or top-dose-only effect; inactive = no such curve, though single readings can be large or run the other way; tested in mouse RAW 264.7 cells; also: potency is read from the fitted curve at half-maximal effect; nearly all actives have a fitted effect of over 55% in size
DT40 TDP1 CPT: growth inhibition of DT40 Tdp1-/-;hTDP1 cells with camptothecin (screen for TDP1 inhibitors) | chicken DT40 Tdp1-/-;hTDP1 cells + 20 nM CPT, ATP luminescence, 48 h | Potency, µM (titrated, usually from 46.2 µM), for inactives: top-dose activity change, negative = growth inhibition, usual class: inhibitors | actives 12% (n = 420,000) | AID 686979; also: potency is read from the fitted curve at half-maximal effect; nearly all actives have a fitted effect of over 55% in size
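Cell growth measured by CellTiter-Glo luminescence after a minimum 48 h, 37 C compound exposure with 20 nM CPT in Tdp1-knockout DT40 cells stably expressing hTDP1, seeded 400/well; qHTS titration format.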
TDP1 cell noCPT: qHTS for Inhibitors of human tyrosyl-DNA phosphodiesterase 1 (TDP1): qHTS in cells in absence of CPT | actives 15% (n = 420,000) | Potency, µM (top dose mostly 46.2 µM), inactives show at the highest dose activity change, negative = growth inhibition, hits mostly inhibitors | DT40 Tdp1-/- hTDP1 cells, no CPT, ATP luminescence, 48 h | AID 686978, 2013; also: potency is read from the fitted curve at half-maximal effect; nearly all actives have a fitted effect of over 55% in size
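Chicken DT40 Tdp1-/- cells stably complemented with human TDP1 were seeded at 400 cells/well with DMSO in place of 20 nM camptothecin. After compound pinning, cells grew at least 48 hr at 37 °C; viability read by CellTiter-Glo luminescence.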
HT1080 IDH1KD tx: kills HT-1080 cells with IDH1 knockdown; HT-1080 IDH1 knockdown viability, ATP luminescence, 48 h; Potency, µM (doses to about 46.1 µM), for inactives: at the highest dose activity, negative = toxicity, actives largely listed as cytotoxic; actives 2% (n = 360,000);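 also: potency is read from the fitted curve at half-maximal effect; 0% = DMSO wells and -100% = cell-free medium wells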
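IDH1KD HT-1080 cells, 750/well, RPMI + 5% FBS; compound pinned after 2 h settling; 48 h, 37 °C; CellTiter-Glo luminescence; % activity normalised to DMSO and no-cell wells; curves fitted, classed by r2 and efficacy.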
The depositor's hits bear a star; u = inconclusive; x = not tested or not shown; ! = repeats disagree; [ ] = dose if it differs, or a comment. Unless noted, calls follow the shape of the dose curve; as a rule, active = well fitted curve in the direction sought with a large enough effect; inconclusive = small, poorly fitted or top-dose-only effect, or another doubt; inactive = no such curve, though single readings can be large; an effect the other way counts as inactive or inconclusive. Unless noted, % is scaled to controls: 0 for no effect and ±100 for the full control effect.

SMILES	IL-1B inflam inh	HT1080-NT tox	uPA generation	DT40 TDP1 CPT	TDP1 cell noCPT	HT1080 IDH1KD tx
Cc1cc(C)cc(NC(=O)c2oc3ccccc3c2COc2ccccc2)c1	-4	-1%	-5%	u	21µM*	-1%
CCCCCOC(=O)c1ccc(Nc2nc(C(=O)OCC)nc3ccccc23)cc1	x	x	x	3.3µM*	1.3µM*	x
Cc1cc(C)c(C)c(S(=O)(=O)NCc2ccc(C(=O)NCC3CCCO3)cc2)c1C (configuration not stated)	0	2%	-15%	u	-19%	1%
Cc1ccc(CN(C)C(=O)CSc2nnc3n2CCCCC3)c(C)c1	0	-5%	4%	-19%	u	-4%
CN(C)CCCn1c2c(c(SCC(=O)Nc3ccc4c(c3)OCCO4)nc1=O)CCC2	0	-6%	1%	-24%	u	-9%
O=C(Nc1ccccc1C(=O)N1CCOCC1)c1ccc(Br)cc1	-7	6%	2%	11%	1%	6%
Cc1ccccc1NC(=O)CSc1nc2nccnc2c(=O)n1CCc1c[nH]c2ccccc12	x	x	x	23µM*	12µM*	x
CCC(CC)C(=O)c1c[nH]c(C(=O)N2CCN(c3ccccc3)CC2)c1	-15	1%	x	-15%	-25%	0%
CC(C)(C)N1C(=O)[C@H]2[C@@H](c3ccc(Br)cc3)N3C(=O)N(c4cccc(Cl)c4)C(=O)[C@@]3(Cc3ccccc3)[C@H]2C1=O	-20	-3%	19%	u	21µM*	1%
Cc1cnc(-c2nc3ccccc3n2C(C(=O)NC(C)(C)C)c2ccccc2)cn1 (configuration not stated)	11	7%	x	0%	-6%	22%
CNC(=O)c1ccc2nc(-c3ccco3)c(-c3ccco3)nc2c1	x	x	x	20µM*	u	x
CC(C)Oc1ccc(/C=N/NC(N)=S)cc1	2	u	-12%	-23%	u	15µM*
COc1ccc(NC(=O)CN(C)C(=O)c2cn(-c3ccccc3)nc2-c2cccnc2)cc1	14	-1%	4%	-26%	u	-4%
CC(C)c1nc2cccnc2n1C1CCN(C(=O)Cn2cccn2)CC1	x	x	x	-7%[9.04 µM]	-1%	x
COc1ccc(C(=O)COc2ccc3c(C)cc(=O)oc3c2)cc1	-15	4%	12%	-20%	u	9%
CCOc1cccc2cc(-c3nc(-c4ccccc4C)no3)c(=O)oc12	x	x	x	-14%	u	x
CCC(CC)C(=O)Nc1nc2c(s1)CC(C)CC2 (configuration not stated)	x	x	x	16µM*	18µM*	x
Cn1cc(-c2nc3cncnc3n(Cc3ccccc3Cl)c2=O)c2ccccc21	x	x	x	-3%	-9%	x
CC(C)[C@@H](NC(=O)C1CCC(CNC(=O)[C@H](Cc2ccccc2)NC(=O)OC(C)(C)C)CC1)C(=O)O (some centres not stated)	5	1%	1%	1%	-3%	15%
Cn1c(NCc2ccccc2)nc2c1c(=O)n(Cc1ccc(Br)cc1)c(=O)n2C	u	u	6%	u	u	u
CCCCn1c(=O)[nH]c(=O)c2c1nc(-c1ccsc1)n2Cc1ccccc1	-21	u	-2%	u	29µM*	-29%
Cc1nc(-c2ccc(NC(=O)c3ccccc3Br)cc2)cs1	-52*	-2%	-4%	4%	-16%	-10%
CCN1CCCC1CNC(=O)c1ccc2c(c1)N(Cc1cccc(Cl)c1)C(=O)c1ccccc1S2(=O)=O (configuration not stated)	u	u	-27%	-23%	-2%	u
COc1ccccc1NC(=O)c1cc2cc(Br)ccc2cc1O	u	u	2%	6.5µM*	3.7µM*	u
CC(C)CN(C(=O)COC(=O)Cc1ccc(Cl)cc1)c1c(N)n(Cc2ccccc2)c(=O)[nH]c1=O	1	26µM*	-8%	u	u	23µM*
SMILES	IL-1B inflam inh	HT1080-NT tox	uPA generation	DT40 TDP1 CPT	TDP1 cell noCPT	HT1080 IDH1KD tx
COc1ccc(N=N/C(=C\O)C(=O)c2cccs2)cc1	-81*	0%	4%	0%	u	-6%
CC#CC[N+](C)(C)CCCCCCCC	-2	-2%	-10%	12µM*	9.2µM*	-10%
COc1cccc(CNC(=O)C2CCC(=O)N(C3CC3)C2)c1OC (configuration not stated)	26	1%	3%	-1%	10%	2%
O=[N+]([O-])c1ccc(-c2nc(-c3cccs3)c(-c3cccs3)[nH]2)cc1	-81*	u	0%	12µM*	12µM*	-18%
Cc1ccc(-n2ncc(C(=O)NCc3ccccn3)c2C2CCN(C(=O)OC(C)(C)C)CC2)cc1C	x	x	x	u	18µM*	x
COc1ccc(NC(=O)CN(C)C(=O)C2(c3ccccc3)CCCC2)cc1	-11	-1%	-4%	u	u	-9%
CC(C)CCN(C(=O)Nc1ccccc1)C(C)c1cccs1 (configuration not stated)	-6	-18%	x	21µM*	18µM*	u
O=[N+]([O-])c1ccc(N2CCN(c3ccccc3O)CC2)c(Cl)c1	u	-20%	-6%	21µM*	23µM*	-25%
COCCCNCCCCOc1ccc(OCc2ccccc2)cc1	-18	u	u	u	23µM*	u
C=C1SC(=Nc2c(C)cc(C)cc2C)N(C(=O)c2sc3ccccc3c2Cl)C12CCCCC2	-9	3%	-2%	u	21µM*	10%
COc1ccc(C2NC(=S)N3C(c4ccc(OC)c(OC)c4)NC(=S)N23)cc1OC (configuration not stated)	x	x	x	0.006µM*	0.0094µM*	x
Fc1ccc(NC(=S)Nc2cccnc2)cc1Cl	20	3%	16%	u	23µM*	2%
O=C(CNc1cccc2ccccc12)N/N=C/c1ccc([N+](=O)[O-])o1	-25	u	u	6.5µM*	4.1µM*	u
Cc1ccc(C(=O)CCC(=O)Nc2ccc(Cl)c(S(=O)(=O)Nc3cccc(Cl)c3)c2)cc1	7	-16%	2%	-2%	3%	-11%
